# From ChEMBL document CHEMBL4513216, “Probing the Open Global Health Chemical Diversity Library for Multistage-Active Starting Points for Next-Generation Antimalarials” (ACS Infect Dis, 2020)
# The campaign covered roughly 69,000 compounds. About 8,600 (12%) showed an effect of 50% or more. This is one part of a sample in which strong results are shown more often than they occur.
# System: Plasmodium berghei
# Assay: Screen against P. berghei liver stage (PbLuc), transformed with Luciferase, at 10uM
# Type: functional, HepG2
# Conditions: tested at 10 uM
row,Compound,INHIBITION [%]
1,Cc1cnc(CC2COCCN(C(=O)CN3CCCCC3)C2)cn1 (stereo not given),30.4
2,Cc1ccc(C)c(S(=O)(=O)CCNC2CCc3ncnn3C2)c1 (stereo not given),-21.9
3,Cc1nc(C(C)Nc2ncnc3c2CCNCC3)c(C)s1 (stereo not given),-10.9
4,CC(C)(NS(C)(=O)=O)c1nc(-c2ccncc2)no1,22
5,CNC(=O)CN(C)Cc1ccc(F)cc1Cl,-154
6,Cc1ccc(C)c2c(C)c(C(=O)NCCCn3cnnc3)[nH]c12,-56.7
7,COc1ccc(OC)c(CNCc2c(C)nc3sc(C)cn23)c1,10.8
8,Cc1nc(CCCNC(=O)Nc2ccc(F)cc2F)n[nH]1,56.5
9,CC(C)N1CCC(CC(=O)NC[C@H]2CCc3ccccc3O2)CC1,7.4
10,Cc1cc(C)nc(CN(C)C(=O)C(c2cccnc2)N2CCCC2)c1 (stereo not given),61.9
11,O=C(NCc1cccnc1)C1CC(=O)N(CC2CC2)C1 (stereo not given),37
12,CN(C)Cc1cc(C2CCCN(S(=O)(=O)c3cccc(Cl)c3)C2)nn1C (stereo not given),-14.2
13,Cc1ccc(Br)cc1C(=O)Nc1cc(C(N)=O)n(C)c1,-20.2
14,CCS(=O)(=O)N1CCC(NC(=O)c2cc(C)ccc2O)CC1,8.665
15,CCN(Cc1cccc2c1OCO2)C(=O)C(C)c1cccnc1 (stereo not given),40.9
16,Cc1nc(O)ccc1C(=O)N1CCCC1c1nc(-c2ccccc2)n[nH]1 (stereo not given),69.8
17,COCCC(=O)N1C[C@@H](c2cccc(OC)c2)[C@@]2(CCCCC(=O)N2)C1,3.48
18,COCC(=O)N[C@H]1C[C@@H](C(=O)NCCc2cccc(Cl)c2)N(C)C1,31.1
19,CO[C@H]1CCN(Cc2cccs2)[C@@H]2CN(Cc3ccncc3)C[C@H]12,61.3
20,CCC(CO)N(Cc1ccsc1)Cc1c(C)nn(C)c1Cl (stereo not given),27.7
21,CCc1ccc(-c2cn3c(C(=O)N[C@H](C(N)=O)[C@@H](C)O)csc3n2)cc1,-171
22,COc1cccc(C(=O)N2C[C@@H]3CC[C@H]2CN(Cc2cscn2)C3)c1,7.3
23,COc1ccc(F)c(NCc2ccc(C(=O)N(C)C)[nH]2)c1,-22.6
24,O=C(Cc1ccccc1)NCc1ncc(-c2ccccc2C(=O)O)cn1,1.65
25,CNc1nc(C2CCCN2C(C)=O)nc2c1CN(C1CCCC1)CC2 (stereo not given),67.9

row,Compound,INHIBITION [%]
1,CN(C(=O)c1ccccc1N(C)S(C)(=O)=O)c1ccc(C(C)(C)C)cc1,31.2
2,Cc1ccc(CNC(=O)NCc2nccn2C)c(OC(C)(C)C)c1,43.5
3,COCC(=O)N1CCC(=O)N(C2CCCC2)Cc2ccccc21,-20.1
4,CCC(=O)Nc1ccc(N2CCC(OC)CC2)c(C(F)(F)F)c1,45.1
5,CCS(=O)(=O)N1CCC(c2nc(C)c(C)c(N3CCCC3)n2)CC1,22.35
6,COc1ccc(CN2CCO[C@H]3[C@H](OCCN4CCCC4)CC[C@@H]32)cc1,0.618
7,CN(C)c1ccc(-c2cccc(-c3ccn(CCCO)n3)c2)nn1,-121
8,Cc1n[nH]c(C2CN(C(=O)c3cc4c(s3)CCC4)CCO2)n1 (stereo not given),0.914
9,Cc1ccc(CNC(=O)COc2ccc3c(c2)OCC3O)cc1 (stereo not given),0.266
10,CC(=O)N1CCC(Cc2cccc(-c3c(C)noc3C)n2)C1 (stereo not given),8.53
11,Nc1c(N2CCCCC2)ncnc1N1CCOCC1,10.5
12,c1nc(N2CCOCC2)ncc1-c1cncn1CCCN1CCCCC1,26.585
13,Cc1nc([C@H]2C[C@@H]3CCN(Cc4ccc5c(c4)OCO5)C[C@H]3O2)no1,59.3
14,COc1ccc2cc(C3CN(C(=O)C4CCOCC4)CCO3)ccc2c1 (stereo not given),66.8
15,CS(=O)(=O)CCN(CCCO)C1CCc2ccccc21 (stereo not given),18.3
16,CC(C)[C@H]1CN(c2cnccn2)C[C@@H]1NC(=O)C1(C#N)CCOCC1,49.5
17,Cc1cccc(CO[C@@H]2CO[C@@]3(CCN(S(=O)(=O)N(C)C)C3)C2)n1,63.5
18,Cc1nc(CNC(=O)N(C)Cc2cnn(C)c2)cs1,15.05
19,COc1ccc(-c2cnc(CN3CCCC3Cn3cccn3)o2)cc1 (stereo not given),-21.8
20,CSCc1noc(CNC(=O)C2CCN(C(C)C)CC2)n1,8.51
21,CCN(CC)C(=O)c1nnsc1-c1ccccc1,7.25
22,CCc1nc(C)c(C(=O)NCCNC(=O)c2cccs2)s1,58
23,Cc1cc(NC(=O)CN2CCn3c(nnc3C(C)C)C2)n(C)n1,22.2
24,CCN(c1ccc(C(=O)NCCCN2CCCC2)cc1)S(=O)(=O)CC,-7.11
25,Cc1cc(CN2CCCN(c3ccc(C#N)cc3)CC2)no1,29.17

row,Compound,INHIBITION [%]
1,Cn1cccc1C(=O)N1CCC2(CC1)CCN2S(C)(=O)=O,20.1
2,CSc1cccc(CNC(=O)[C@H]2CNC[C@H](C(=O)N3CCOCC3)C2)c1,35.8
3,c1cncc(-n2cnnc2CC2CCNCC2)c1,8.08
4,COCCNC(=O)C1CN(Cc2ccsc2)Cc2ccnn2C1 (stereo not given),5.36
5,COC(=O)c1ccc(NS(=O)(=O)c2cnc(NC(C)=O)s2)cc1,1.86
6,CN(C)CCN1CCOCC2(CCN(Cc3ccc[nH]3)CC2)C1,-7.94
7,CCN1Cc2ccccc2CC2(CCN(CC(=O)O)CC2)C1=O,37.5
8,O=C(NCCCN1CCc2ccccc2C1)c1ccccc1Cl,-7.31
9,COc1cc(C(C)NCc2cscn2)ccc1SC(F)F (stereo not given),27
10,CCC(NC1CSCCSC1)c1ccc(S(C)(=O)=O)cc1 (stereo not given),29.4
11,CC(=O)Nc1nc(CN2CCCC2Cn2cccn2)cs1 (stereo not given),13.7
12,CCOc1cc(C)nc(N2CCN(Cc3nccn3CC)CC2)n1,50.8
13,CCn1ccnc1C1CCN(Cc2c(F)cccc2F)CC1,43.9
14,Cc1cccc(N2CCN(Cc3nc(CC4CC4)no3)CC2)n1,32.7
15,Cc1ccnc(NCC2(N(C)C)CCOCC2)n1,-24
16,COc1ccc(C2CCCN2c2ccnc(C)c2Cl)c(OC)c1 (stereo not given),82.2
17,CNS(=O)(=O)CC(=O)NCc1cc2c(s1)CCC(C)(C)C2,-19.3
18,COCCN1C=NC2(CCC(C(=O)Nc3ccc(C)cc3)CC2)C1=O (stereo not given),63.5
19,O=C1CCC(c2ccccc2)=NN1CN1CCCCCC1,25.3
20,c1cc(CNc2ncc(-c3cnccn3)c([C@@H]3CCCO3)n2)ccn1,5.34
21,CCOCc1nn(C)c2c1CN(CCO)CC2,27.6
22,COc1ccc(CN2CC(n3cccn3)C2)cc1F,4.34
23,COCCN1CCC12CCN(C(=O)c1ccc(C)nc1)C2 (stereo not given),54.8
24,Cc1c(O)oc(-c2ccc(Br)cc2)nc1=O,55.5
25,CC(C)(C)n1cc(C(=O)N2CCN(Cc3cccnc3)CC2)cn1,-39.67

row,Compound,INHIBITION [%]
1,CC(C)CCCNC(=O)Nc1ccc(C(N)=O)c(Cl)c1,-49.5
2,Clc1cccc(C[C@@H]2NCCC[C@@H]2Nc2ccccc2)c1,86.1
3,CC(C)(C)CC1CCCN1Cc1nc(-c2ccco2)no1 (stereo not given),76.2
4,COc1ccc(Cl)cc1NC(=O)CN1CCc2nc(NC(C)=O)sc2C1,30.2
5,CC(C)c1nnc(NC(=O)Cc2csc(-c3nnc[nH]3)n2)s1,76.7
6,COc1cc2c(c(OC)c1OC)CCN(CCN1CCCCC1)CC2,54.8
7,Cn1nnc(NCc2ccc(-c3ccc(Br)cc3)o2)n1,0.868
8,COCCN1C(=O)CC[C@@H]2[C@H]1CCN2Cc1cccc(C#N)c1,27.6
9,COc1ncccc1CNC(=O)N1CCC(CN2CCOCC2)CC1,29.4
10,Cc1nc(CN2CCCN(C(=O)c3ccccn3)CC2)oc1C,60.5
11,COc1ccccc1OCCCN1CCNC1=O,12.9
12,COCCn1/c(=N\C(=O)CN(C)S(C)(=O)=O)sc2cc(OC)ccc21,2.29
13,CC(C)(C)NC(=O)CNC(=O)Nc1cc(-c2ccccc2)ns1,26
14,CCc1ccc(CNc2cc(N3CCCC3CO)ncn2)s1 (stereo not given),49.1
15,CCc1cnc(CN(C)C2CCN(CC3CCOCC3)C2)o1 (stereo not given),5.85
16,CCN1C[C@@H]2[C@@H](OC)CCN(S(=O)(=O)c3cccnc3)[C@@H]2C1,26.4
17,COCCN(C)c1ccc(NCc2cccnc2)nc1,15.1
18,Cc1nnc(CCNC2CCN(c3ncnc4c(C)csc34)CC2)s1,61.8
19,COCCN1CCOCC12CCN(C(=O)c1ccoc1)CC2,21.8
20,COc1cc2c(cc1CNC(=O)Cc1cc(C)on1)OC(C)C2 (stereo not given),47.4
21,COCCN(C)[C@@H]1c2ccccc2C2(CCNCC2)[C@H]1O,15.12
22,COC[C@H]1CCC[C@H]1Nc1ncnc2c1CCNCC2,-6.94
23,O=C(N1CCCC1)N1CCOCC2(C1)CN(c1ccccc1)C(=O)CO2 (stereo not given),-1.36
24,CC(C)c1cc(C(=O)NCCc2nc(-c3cccnc3)n[nH]2)[nH]n1,12.365
25,Cc1ccc(CN2CCCC23Cc2ccccc2CNC3=O)cc1 (stereo not given),52.4
